Bioassay records (PubChem)
Compounds with a hit are over-represented: about 14% of the library has one in this group of screens.
USP28 inh = blocks human USP28 ubiquitin-rhodamine cleavage; purified USP28, Ub-rhodamine cleavage fluorescence, 30 min; inhibition, % at 25 µM; 3% of 47,000 active
USP8 block = blocks human USP8 ubiquitin-rhodamine cleavage; purified USP8, Ub-rhodamine cleavage fluorescence, 30 min; AID 1645853; 4.2% of 47,000 active; inhibition, % at 20 µM
USP17 block = inhibitors of human USP17 deubiquitinase; A8MUK1; purified USP17, Ub-rhodamine cleavage fluorescence, 3 h; inhibition, % at 50 µM; 6.5% of 47,000 active; AID 1645855
USP10 block = human USP10 deubiquitinase inhibition; inhibition, % at 20 µM; AID 1645856; 1.1% of 47,000 active; purified USP10, Ub-rhodamine fluorescence, 60 min
USP30 block = human USP30 deubiquitinase inhibition | 5.3% of 47,000 active | purified USP30, Ub-rhodamine cleavage fluorescence | inhibition, % at 25 µM | Q70CQ3 | AID 1645860
* marks the source's active call; other numbers are inactive results; i = inactive; · = not tested or not shown. Cut-off read from the data, not from the text of the source: active = inhibition above about 30%; inactive = the rest.

SMILES	USP28 inh	USP8 block	USP17 block	USP10 block	USP30 block
CC1=C(O)C(=O)C(C2=C(O)C(=O)C(C)=C(O)C2=O)=C(O)C1=O	-4	-1	-55	-1	-26
O=C(CNC(=O)c1cccc(F)c1)Nc1nc2ccccc2[nH]1	22	3	64*	2	39*
Cc1sc2ncnc(SCC(=O)c3cc(C)n(Cc4ccco4)c3C)c2c1C	19	63*	39*	2	-142
O=S(=O)(Cc1ccccc1)N1CCCN(c2cc(-c3ccccn3)[nH]n2)CC1	-10	-187	-41	-3	-9
Cc1ncc(C(=O)NC2CC2)c(=O)n1CC(=O)Nc1ccccc1F	-10	-5	-6	-2	-5
O=C(Nc1cc(S(=O)(=O)N2CCOCC2)ccc1Cl)c1cc2c(s1)CCCC2	0	0	4	7	-1
Fc1ccc(C(CCNc2ncnc3c2[nH]c2ccccc23)c2ccco2)cc1 (centres undefined)	-2	11	18	-10	-36
Cc1ccc(NC(=O)CCC(=O)Nc2ccc3nc(N4CCCCC4)cc(C)c3c2)c(Br)c1	18	33*	63*	1	34*
Cc1ccc(S(=O)(=O)N2CCC(n3cnc4ccc(C)cc4c3=O)CC2)cc1	14	0	18	2	35*
COc1cccc(CNc2cc(C(C)C)nc3nc(-c4cccnc4)nn23)c1	14	6	35*	1	20
O=C(COc1ccccc1)Nc1nnc(-c2ccc(Br)cc2)s1	-6	0	0	8	-2
O=C(Cc1ccccc1)Nc1oc2ccccc2c(=O)c1-c1ccc2c(c1)OCO2	11	25	24	11	32*
Cc1ccc(C(=O)Cn2c(=O)n(C(C)C)c3nc(-c4ccco4)nc(C(N)=O)c32)c(C)c1	-38	40*	-10	-2	-242
c1ccc(CN2CCCn3cnc(Cn4ccnc4)c3C2)nc1	-6	-184	-19	0	-1
Oc1ccc(-c2nc3ccc(Cl)cn3c2NC2CCCCC2)cc1	0	-13	67*	-3	-6
Cc1ccc(C)c(NC(=O)Cn2ccc3ccn(C)c3c2=O)c1	0	5	46*	0	-4
NC(=O)c1ccc(Oc2ccc(Cl)cc2)nc1	37*	0	32*	2	30
COc1cccc(CN(C)C(C)c2nc(N)nc(Nc3ccccc3)n2)c1 (centres undefined)	0	10	-4	0	-6
O=C(NCCCc1nc2ccccc2n1Cc1c(Cl)cccc1Cl)c1ccco1	47*	17	74*	5	11
CCn1c(SCC(=O)N2CCCC2)nnc1-c1ccc2c(c1)OCCCO2	-2	-12	-3	0	4
CCCn1c2ccccc2n2c(C(C)=O)c(-c3ccccc3)nc12	21	3	13	8	17
COc1ccccc1NC(=O)Cn1cc(C(=O)c2ccc(C)cc2)c(=O)c2cc(C)ccc21	6	17	15	0	25
CC(Oc1ccccc1Cl)C(=O)Nc1nonc1-c1ccccc1 (centres undefined)	16	33*	16	15	27
COc1ccc(CC(=O)NCc2ccc3[nH]c(C)cc3c2)cc1	10	14	56*	-4	-50
CN(C(=O)COc1ccc(-n2cnnn2)cc1)C(c1ccccc1)c1ccccc1	18	7	13	8	36*
SMILES	USP28 inh	USP8 block	USP17 block	USP10 block	USP30 block
Cc1c(F)cccc1NC(=O)c1cc2n(n1)CCCC2	8	2	7	0	-8
Cc1ccc(CNC(=O)c2cc(-c3ccccc3)nn2-c2ccccc2)cc1	17	19	22	9	34*
CC(C)(C)c1ccc(-c2nc3[nH]c(=O)cc(NC(=O)c4ccco4)n3n2)cc1	26	43*	·	15	15
Cc1cc(C)n(CC2CN(Cc3nc(-c4ccco4)no3)CCO2)n1 (centres undefined)	-7	-20	·	-7	-35
Cc1ccccc1NC(=O)CC1C(=O)N(C2CCCC2)c2nc3ccccc3n21 (centres undefined)	13	1	16	1	30*
COc1ccccc1-n1c(CNC(=O)c2ccc(S(=O)(=O)N3CCOCC3)cc2)nnc1SCc1ccc(Br)cc1	18	9	7	8	36*
COc1cccc(NC(=O)C2CCN(C(=O)c3cc(-c4cccnc4)n[nH]3)CC2)c1	57*	12	0	2	9
Clc1cccc(N2CCN(c3ncnc4nc[nH]c34)CC2)c1	5	-6	56*	0	5
COc1cc(-c2ccccc2)c(O)c(O)c1-c1ccccc1	96*	73*	99*	67*	91*
O=C(Nc1ccccc1Oc1ccccc1)C(c1ccccc1)c1ccccc1	22	23	23	14	37*
NC(=O)C[n+]1ccn2c(Nc3ccccc3)c(-c3ccccc3O)nc2c1	-6	73*	16	-1	-65
Cc1ccc(Cn2c(C(=O)O)c(CNC3CCCC3)c3ccccc32)cc1	-2	-14	-16	-4	5
Cc1ccc2nc(N3C(=O)c4oc5ccccc5c(=O)c4C3c3ccc(C)o3)sc2c1 (centres undefined)	13	10	40*	7	41*
O=C(CN1C(=O)c2cccc3cccc1c23)NCCSCc1ccc(Cl)c(Cl)c1	-2	53*	-3	40*	0
O=C(Cn1c(=O)n(CCc2ccccc2)c(=O)c2cccnc21)Nc1ccccc1C(F)(F)F	0	0	0	16	-2
CC(=O)Nc1cnn(-c2ncncc2N2CCCCC2)c1	-2	-12	-5	0	-3
Cc1nc(SCC(=O)Nc2ccc(Cl)cc2)c2sc3nc4c(cc3c2n1)COC(C)(C)C4	0	1	-2	0	-27
CC(C)CC(=O)N1c2ccccc2OCC1c1ccccc1 (centres undefined)	8	0	·	5	12
CCC(C(=O)Nc1ncc2c(n1)CC(C)(C)CC2=O)c1ccccc1 (centres undefined)	0	-2	1	0	-2
CCN(CC)c1ccc2cc(C(=O)NCc3cccc4ccccc34)c(=O)oc2c1	-22	-13	-22	-6	-242
O=c1c2oc3ccccc3c2ncn1CCCn1ccnc1	3	16	-13	-1	17
Cc1nnc(-c2nnc(NCc3ccccc3)c3ccccc23)o1	12	4	-3	4	26
